Results on seven compounds are retold here after PubChem BioAssay (Tox21).

SMILES strings stand for the structures. Where “and” joins values, the source holds several entries; their conditions need not be identical. Equal values may be shown once. Records with an inconclusive call do not appear. A structure can be active in one record and inactive in another. Calls of active or inactive are those of the source. Unless noted, calls come from the whole dose curve; as a rule, active = well fitted curve in the direction sought with a large enough effect in the repeat runs; inconclusive = weak or mixed curves; inactive = no such curve, though single readings can be large; an effect the other way counts as inactive or inconclusive.

A short description of test [1]: qHTS assay to identify small molecule agonists of the hypoxia (HIF-1) signaling pathway - cell viability counter screen (AID 1224844; calls by dose curve; note: nearly all actives have a fitted effect of over 50% in size; note: potency is the fitted concentration of half-maximal effect). The gist of the method: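 HRE-bla ME-180 cells in medium with 0.5% dialyzed FBS were preincubated 5 hrs at 37C, exposed to compounds for 17 hrs, then viability was read as CellTiter-Glo luminescence after 30 min at room temperature, in the reporter wells.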
Background: qHTS replaces the single test concentration by a dilution series.

Test [2] can be described thus: qHTS assay to identify small molecule agonists of H2AX (AID 1224845; active = well fitted activation curve with a large enough effect in the signal ratio in the repeat runs, not every such curve was filed as active; the % refers to the signal ratio; note: potency is the fitted concentration of half-maximal effect). The method in brief:
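Wild-type CHO-K1 cells, plated overnight, exposed 3hr at 37C to 15 concentrations (0.76% DMSO final). Lysed, then HTRF anti-pH2AX (S139) cryptate and anti-H2AX-d2 antibodies, 24 hr room temperature; 665/620 nm emission read.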

The nature of test [3]: qHTS assay to identify small molecule agonists of H2AX - cell viability counter screen (AID 1224847; calls by dose curve; note: nearly all actives have a fitted effect of over 30% in size; note: potency is the fitted concentration of half-maximal effect). The gist of the method:
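After overnight plating of 1000 CHO-K1 cells per well, a 15-concentration compound series was applied for 3 hr at 37C. Luminescence from CellTiter-Glo, read following 30 min at room temperature, reflected cell viability.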

Test [4] in a line: qHTS RealTime-Glo MT Cell Viability Assay in HepG2 cells - 24 hour (AID 1224867). Note: nearly all actives have a fitted effect of over 50% in size. Note: potency is the fitted concentration of half-maximal effect. The method in brief:
(§1)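 Cells + NanoLuc/prosubstrate dispensed (600 cells/well) → 5 h at 37 C/5% CO2 → compounds in DMSO transferred → 40 h incubation at 37 C, luminescence read at 0, 8, 16, 24, 32, 40 h.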

Test [5] can be described thus: qHTS RealTime-Glo MT Cell Viability Assay in HEK293 cells - 32 hour (AID 1224868). Note: nearly all actives have a fitted effect of over 50% in size. Note: potency is the fitted concentration of half-maximal effect. The method in brief: (§2)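 Tox21 10K qHTS, HEK293, 600 cells/well, RealTime-Glo reagent co-dispensed with cells; 5 h preincubation, compound by pintool, 37 C, luminescence at 0–40 h.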
The nature of test [6]: A CellTox Green Cytotoxicity Assay to monitor cytotoxicity in HEK293 cells - 0 hour (AID 1224869). Note: nearly all actives have a fitted effect of over 50% in size. The gist of the method:
(§3)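 HEK293 cells premixed with CellTox Green dye were seeded at 600 cells/well and left 5 h at 37 C/5% CO2 before pin transfer of 23 nL compound in DMSO. Fluorescence from dye bound to dead-cell DNA was read during 40 h treatment.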

The nature of test [7]: qHTS RealTime-Glo MT Cell Viability Assay in HepG2 cells - 40 hour (AID 1224870). Note: nearly all actives have a fitted effect of over 50% in size. Note: potency is the fitted concentration of half-maximal effect. The method in brief: (§4)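 HepG2 cells (600/well) mixed with RealTime-Glo MT reagent, settled 5 h at 37 C/5% CO2 before compound addition. Nonlytic NanoLuc luminescence from viable-cell prosubstrate reduction read repeatedly during 40 h treatment at 37 C.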
Test [8] is described as follows: A CellTox Green Cytotoxicity Assay to monitor cytotoxicity in HEK293 cells - 40 hour (AID 1224871). Note: nearly all actives have a fitted effect of over 45% in size. Note: potency is the fitted concentration of half-maximal effect. The gist of the method:
as §3

A short description of test [9]: qHTS RealTime-Glo MT Cell Viability Assay in HEK293 cells - 16 hour (AID 1224872). The gist of the method: as §2
Test [10] can be described thus: qHTS RealTime-Glo MT Cell Viability Assay in HepG2 cells - 8 hour (AID 1224873). Note: nearly all actives have a fitted effect of over 55% in size. Note: potency is the fitted concentration of half-maximal effect. The method in brief:
as §4

Test [11] is described as follows: qHTS RealTime-Glo MT Cell Viability Assay in HEK293 cells - 40 hour (AID 1224874). Note: nearly all actives have a fitted effect of over 50% in size. Note: potency is the fitted concentration of half-maximal effect. Conditions: RealTime-Glo luminescence; max response: stronger effect = lower value. The gist of the method:
(§5)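 HEK293 cells mixed with RealTime-Glo reagents (NanoLuc plus cell-permeant prosubstrate) at 600 cells/well, preincubated 5 h at 37 C/5% CO2, then given 23 nL compound in DMSO. Nonlytic luminescence from viable cells was read at 0, 8, 16, 24, 32 and 40 h.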

Test [12] in a line: A CellTox Green Cytotoxicity Assay to monitor cytotoxicity in HEK293 cells - 24 hour (AID 1224875). Note: nearly all actives have a fitted effect of over 45% in size. Note: potency is the fitted concentration of half-maximal effect. The method in brief: as §3
Test [13] in a line: A CellTox Green Cytotoxicity Assay to monitor cytotoxicity in HepG2 cells - 24 hour (AID 1224878). Note: nearly all actives have a fitted effect of over 45% in size. Note: potency is the fitted concentration of half-maximal effect. The gist of the method: (§6)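 HepG2 cells were seeded together with the CellTox Green dye at 600 cells/well, left 5 h at 37 C/5% CO2, then given compounds in DMSO. Fluorescence from dye bound to dead-cell DNA was read repeatedly over 40 h of treatment at 37 C.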
A short description of test [14]: A CellTox Green Cytotoxicity Assay to monitor cytotoxicity in HepG2 cells - 40 hour (AID 1224879). Note: nearly all actives have a fitted effect of over 40% in size. Note: potency is the fitted concentration of half-maximal effect. The method in brief:
as §6

The nature of test [15]: qHTS RealTime-Glo MT Cell Viability Assay in HEK293 cells - 0 hour (AID 1224880). Note: top concentration of the series differs between compounds; nearly all actives have a fitted effect of over 45% in size. The gist of the method: as §5
Test [16] can be described thus: A CellTox Green Cytotoxicity Assay to monitor cytotoxicity in HepG2 cells - 16 hour (AID 1224876). Note: nearly all actives have a fitted effect of over 45% in size. Note: potency is the fitted concentration of half-maximal effect. The gist of the method:
as §6

Test [17] is described as follows: qHTS RealTime-Glo MT Cell Viability Assay in HepG2 cells - 32 hour (AID 1224877). Note: nearly all actives have a fitted effect of over 55% in size. Note: potency is the fitted concentration of half-maximal effect. The gist of the method: as §1
Test [18] can be described thus: qHTS assay to identify small molecule agonists of the hypoxia (HIF-1) signaling pathway (AID 1224846; active = well fitted activation curve with a large enough effect in the signal ratio in the repeat runs, not every such curve was filed as active; the % refers to the signal ratio). The gist of the method:
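HRE-bla ME-180 cells (beta-lactamase reporter under hypoxia response element) were plated at 2,000 cells/well in medium with 0.5% dialyzed FBS, rested 5 hrs, then given compounds in DMSO for 17 hrs at 37C, 5% CO2. Reporter induction was read with CCF4-AM FRET substrate.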

Test [19] is described as follows: qHTS assay to identify small molecule antagonists of the estrogen related receptor (ERR) signaling pathway from Tox21 library (AID 1224848). Note: nearly all actives have a fitted effect of over 50% in size. Note: potency is the fitted concentration of half-maximal effect. The method in brief: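 ERR reporter cell line (from NTP) seeded 2,000 cells/well, rested 6 h at 37 C/5% CO2, then pin-dosed with compounds in DMSO. After 18 h at 37 C, ONE-Glo added; luminescence read after 30 min at room temperature.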

The nature of test [20]: qHTS assay to identify small molecule agonists of the estrogen related receptor (ERR) signaling pathway from Tox21 library (AID 1224849; calls by dose curve; note: nearly all actives have a fitted effect of over 15% in size). Conditions: ERR reporter cell line, ONE-Glo luciferase, 18 h. The gist of the method:
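ERR reporter cell line (NTP) seeded, rested 6 h at 37 C/5% CO2, then pinned with Tox21 compounds in DMSO. After 18 h at 37 C, ONE-Glo luciferase luminescence was read following 30 min at room temperature.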
% is set by controls: 0 for no effect and ±100 for the full control effect.

With `C[N+](C)(C)CC1CO1` (stereo not given), the Potency entry in test [1], in [2], in test [3], in test [4], in test [5] and in test [6] was “inactive” each time. Besides, the Potency result in [7], in test [8], in test [9], in test [10], in test [12] and in [13] was “inactive” each time. In test [14], the Potency result is “inactive”. The max response in [11] was 5.73% (inactive). The result in test [15] was inactive.

Consider `C=CC(=O)NC(C)(C)CC(C)=O`, for which the Potency entry in [1], in [2], in test [3], in [4], in [5] and in test [7] was “inactive” throughout. Besides, the Potency result in test [8], in [9], in test [10], in test [12], in test [16] and in test [17] was “inactive” throughout. Besides, the Potency entry in [13] and in test [14] was “inactive” in each case. Moreover, in test [11], the max response was 3.92% (inactive). For the same compound, the call in test [15] was inactive.

For `C[C@@H]1C[C@@H]([C@H](O)CC2CC(=O)NC(=O)C2)C(=O)[C@@H](C)C1`, the Potency in test [1] is 0.379 µM (active); in test [19], 682 nM (active) and 545 nM (active) and 750 nM (active); in [5] it was 387 nM (active) and 219 nM (active) and 169 nM (active); in test [8] it was “inactive and 19.5 µM (active)”; in test [11], 387 nM (active) and 245 nM (active) and 169 nM (active). Also, the call in test [18] and in test [15] was inactive. For the same compound, the Potency entry in [3], in test [4], in test [6], in test [7], in [10] and in test [12] was “inactive” throughout. The Potency result in [16], in [17], in test [13] and in [14] was “inactive” throughout. The activity change, positive = activation is -64.4% (inactive) in test [20] (at 42.5 µM (top of the series)); -74.2% (inactive) and -68.3% (inactive) in [20] (at 92.4 µM (top of the series)).

For the compound `[Cl-].[Cl-].[Hg+2]`, the Potency in test [1] is 43.5 µM (active); in test [2], 1.26 µM (active) and 1.42 µM (active); in [3], 17.8 µM (active) and 7.13 µM (active); in test [4], 48.8 µM (active) and 3.47 µM (active); in test [7], 3.89 µM (active); in test [8], 21.8 µM (active) and 3.89 µM (active). The Potency was 48.8 µM (active) and 3.89 µM (active) in [10]; 2.45 µM (active) in test [11]; 21.8 µM (active) and 8.71 µM (active) in test [12]; 38.7 µM (active) and 3.89 µM (active) in test [16]; 54.7 µM (active) and 3.47 µM (active) in [17]; 24.4 µM (active) and 3.89 µM (active) in test [13]. Further, the Potency in test [14] is 24.4 µM (active) and 2.45 µM (active). For the same compound, the Potency result in [6] is “inactive”. Also, in test [15], the compound was called inactive.

For the compound `CC(C)(C)NCC(O)c1cc(Cl)c(N)c(C(F)(F)F)c1` (stereo not given), the Potency entry in test [1], in [3], in [19], in test [4], in [5] and in test [6] was “inactive” in each case. Moreover, the Potency entry in [7], in test [8], in test [9], in test [10], in [12] and in test [16] was “inactive” in each case. The Potency entry in [13] and in [14] was “inactive” in each case. For the same compound, the call in test [18] and in test [15] was inactive. In test [20] (at 42.5 µM (top of the series)), the activity change, positive = activation was -0.267% (inactive). In addition, the max response in [11] is 3.67% (inactive).

For the compound `Oc1cccc(Cl)c1`, the Potency entry in test [1], in test [3], in [19], in [4], in [5] and in test [6] was “inactive” throughout. The Potency result in test [7], in test [8], in test [9], in [10], in [12] and in test [16] was “inactive” each time. For the same compound, the Potency entry in [17], in [13] and in [14] was “inactive” in each case. The compound was classed as inactive in [18] and in [15]. In [20] (at 92.4 µM (top of the series)), the activity change, positive = activation was 1.9% (inactive). Moreover, the max response in test [11] was 0.464% (inactive).

`CCCCCBr`: the Potency entry in test [1], in [2], in test [3], in test [4], in test [6] and in test [7] was “inactive” each time. The Potency result in test [8], in test [10], in test [12], in test [17], in test [13] and in [14] was “inactive” throughout. In addition, the compound was called inactive in test [15].
